Data reported in PubChem BioAssay.
Activity calls are given as the source filed them. Cut-off read from the data, not from the text of the source, unless noted: active = nuclear beta-catenin stimulation mostly above about 4.2% (no sharp cut-off); inactive = mostly below about 10%.

Assays:
[1] = stimulators of nuclear beta-catenin in C2C12, primary screen, imaging, WNT3A-conditioned medium, mouse C2C12, NPC library (AID 1117326); conditions: stronger effect = higher value
[2] = stimulators of insulin release from INS-1E, primary screen, cell-based, 5 mM glucose, NPC library (AID 1117329;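 active = compound raises insulin release from rat beta cells at 5 mM glucose, no numeric limit stated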); conditions: rat INS-1E insulin secretion, at 10 µM, stronger effect = higher value
[3] = growth inhibition of GSK3B-pretreated HCT116 cells – cell-based, CellTiter-Glo, 0.2 to 20 µM (AID 1117336;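 active = compounds lowering colon cancer cell viability after pretreatment blocking the GSK3B kinase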); conditions: HCT116 viability after GSK3B inhibitor, at 20 µM, stronger effect = higher value
[4] = inhibition of endothelial tube formation, primary screen, imaging, VEGF stimulated, CD31 staining, tube area, NPC library (AID 1117340;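 active = compound that reduces growth-factor-driven endothelial tube area in a mixed cell culture, no cutoff stated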); conditions: VEGF-stimulated ADSC/ECFC co-culture, at 10 µM, stronger effect = higher value
[5] = glucagon-like peptide 1 release enhancers, primary assay, NCI-H716 cell line, NPC library (AID 1117341;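 active = compound raises GLP1 secretion from the human gut endocrine cells, with no numeric limit stated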); conditions: NCI-H716 cells, at 10 µM, stronger effect = higher value
[6] = HCT116 colon cancer cell growth inhibition, primary screen, CellTiter-Glo luminescence, NPC library (AID 1117342;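 active = compounds that lower survival of HCT116 colon cancer cells in the luminescence readout, no numeric limit stated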); conditions: at 20 µM (top of the series)
[7] = CellTiter-Glo luminescent readout of SW480 viability loss, NPC library primary (AID 1117343;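 active = compounds that lower viability of the colon cancer cells in the luminescence readout, with no numeric limit stated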); conditions: CellTiter-Glo luminescence; at 20 µM (top of the series) unless noted
[8] = decreased DLD-1 cellular survival, CellTiter-Glo luminescent readout, NPC compound collection, primary HTS (AID 1117346;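 active = compounds that lower survival of DLD-1 colon cancer cells in the luminescence readout, no cutoff given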); conditions: DLD-1 viability, CellTiter-Glo luminescence; at 20 µM (top of the series)
[9] = molecular target: NAD(+) hydrolase SARM1 (Homo sapiens) (UniProt Q6SZW1); assay: SARM1 TIR NADase inhibitors, cell lysate, NAD-Glo luminescence (AID 1508614;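 active = compound whose remaining NAD level is above about 45 nM, limit read from the data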;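 note: higher remaining NAD means stronger inhibition of SARM1 NADase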); conditions: SAM-TIR HEK293T lysate NADase, at 1 µM, stronger effect = higher value
[10] = survival rescue of mitochondrial mutant cells in low glucose, primary screen, MELAS cybrids, Rieske KO mouse fibroblasts, CellTiter-Glo (AID 1508586;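 active = mean z-score across replicates of 1.96 or higher in either the MELAS or the Rieske mutant cell line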;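 note: z relative to plate mean and SD of compound and empty wells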)
[11] = phospholipid biosynthesis inhibitors in animal cells, primary screen, cell-based, LOPAC library, screen 4 (AID 1347384; call rule not given here); conditions: phospholipid biosynthesis inhibition screen, at 10 µM
[12] = molecular target: Mitogen-activated protein kinase 7 (Homo sapiens) (UniProt Q13164); assay: ERK5 transactivation activators in reporter cells, primary screen, cell-based, HTS (AID 1508626;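 active = luciferase signal above three times the same-plate solvent-only control wells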;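 note: luciferase driven by Gal4-ERK5 fusion binding five Gal4 sites before minimal TATA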); conditions: HeLa Gal4-ERK5 transactivation, 18 h, at 5 µM, stronger effect = higher value
[13] = MELAS cybrid survival, CellTiter-Glo 48 h, stronger effect = higher value
[14] = Rieske KO mouse fibroblast survival, CellTiter-Glo 72 h

NAD(+) hydrolase SARM1 (Homo sapiens), sequence (Q6SZW1 whole entry, looked up): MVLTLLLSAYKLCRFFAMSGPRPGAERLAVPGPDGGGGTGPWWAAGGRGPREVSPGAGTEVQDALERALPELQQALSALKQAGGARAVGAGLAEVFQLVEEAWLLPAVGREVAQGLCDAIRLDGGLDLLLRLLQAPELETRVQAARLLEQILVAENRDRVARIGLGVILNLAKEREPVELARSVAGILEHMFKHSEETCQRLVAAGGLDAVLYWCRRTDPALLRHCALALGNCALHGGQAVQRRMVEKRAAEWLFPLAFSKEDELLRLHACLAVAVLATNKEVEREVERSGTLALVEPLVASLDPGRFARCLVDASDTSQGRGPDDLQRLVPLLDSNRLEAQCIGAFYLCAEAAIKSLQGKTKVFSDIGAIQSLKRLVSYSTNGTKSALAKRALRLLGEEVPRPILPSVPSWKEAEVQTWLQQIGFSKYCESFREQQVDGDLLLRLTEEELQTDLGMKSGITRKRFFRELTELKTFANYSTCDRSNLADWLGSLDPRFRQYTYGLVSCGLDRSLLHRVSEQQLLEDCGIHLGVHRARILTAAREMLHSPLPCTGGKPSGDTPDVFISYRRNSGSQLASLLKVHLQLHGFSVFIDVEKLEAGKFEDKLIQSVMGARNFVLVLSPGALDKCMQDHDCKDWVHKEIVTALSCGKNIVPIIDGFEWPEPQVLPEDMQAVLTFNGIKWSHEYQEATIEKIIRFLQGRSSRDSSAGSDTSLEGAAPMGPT
Mitogen-activated protein kinase 7 (Homo sapiens), sequence (Q13164 whole entry, looked up, the tested form may be a part): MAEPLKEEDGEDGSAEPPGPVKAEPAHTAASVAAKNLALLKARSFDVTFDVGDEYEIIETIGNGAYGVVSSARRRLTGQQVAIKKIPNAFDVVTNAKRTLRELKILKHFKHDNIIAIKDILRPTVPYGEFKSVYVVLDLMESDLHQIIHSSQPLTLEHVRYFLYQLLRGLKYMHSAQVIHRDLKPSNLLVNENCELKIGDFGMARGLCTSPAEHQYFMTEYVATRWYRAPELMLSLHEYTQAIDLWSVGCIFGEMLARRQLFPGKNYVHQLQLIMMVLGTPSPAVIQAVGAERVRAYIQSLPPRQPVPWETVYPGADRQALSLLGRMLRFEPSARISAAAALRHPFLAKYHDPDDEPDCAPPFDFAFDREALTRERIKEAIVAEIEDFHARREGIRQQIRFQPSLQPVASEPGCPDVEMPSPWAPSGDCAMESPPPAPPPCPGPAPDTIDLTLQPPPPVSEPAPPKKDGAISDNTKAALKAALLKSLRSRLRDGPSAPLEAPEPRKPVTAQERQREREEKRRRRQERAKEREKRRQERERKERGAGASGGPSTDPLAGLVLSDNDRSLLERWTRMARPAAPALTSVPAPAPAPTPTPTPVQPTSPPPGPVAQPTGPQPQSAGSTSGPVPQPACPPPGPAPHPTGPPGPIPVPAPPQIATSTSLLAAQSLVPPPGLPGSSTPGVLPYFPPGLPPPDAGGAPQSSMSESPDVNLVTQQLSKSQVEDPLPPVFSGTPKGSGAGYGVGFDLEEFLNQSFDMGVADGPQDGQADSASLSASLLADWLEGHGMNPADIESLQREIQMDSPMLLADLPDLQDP

Compound | nuclear beta-catenin stimulation ([1]; at 10 µM) | nuclear beta-catenin stimulation ([1]; stimulation, at 2 µM) [%] | insulin secretion stimulation [2] | viability decrease [3] | tube area decrease [4] | GLP1 secretion stimulation [5] | inhibition of viability [6] | viability decrease (inhibition) [7] | viability decrease (inhibition) [8] | remaining NAD [9] | z-score [10, 13] | z-score [10, 14] | outcome [11] | luciferase signal [12]
Cc1cc(CC(C)CC(C)(C)C)n(O)c(=O)c1 (stereo unspecified) | 43.5% (active) | 50.6 | 2.2% (inactive) | 94.2% (active) | 107% (active) | -0.7% (inactive) | 67.2% (active) | 95.7% (active) | 91.5% (active) | 10 nM (inactive) |  |  |  | 
CCOc1ccccc1C(N)=O | 0.9% (inactive) | 1.6 | -1.8% (inactive) | -5.85% (inactive) | -6.8% (inactive) | 1.9% (inactive) | 22.9% (inactive) | 31.4% (inactive) | -1.45% (inactive) | 10 nM (inactive) |  |  |  | 
Cc1ncc([N+](=O)[O-])n1C | 1.7% (inactive) | 22.2 | 4.1% (inactive) | 38.9% (inactive) | -11.6% (inactive) | -0.5% (inactive) | -2.3% (inactive) | -12.5% (inactive) | -4.4% (inactive) | 10 nM (inactive) |  |  |  | 
OC[C@@H](O)[C@@H](O)[C@H](O)[C@H](O)CO | 0.7% (inactive) | 0.6 | -2% (inactive) | -4.45% (inactive) | 4.3% (inactive) | 1.1% (inactive) | -9.6% (inactive) | 40.5% (inactive) | 8.25% (inactive) | 10 nM (inactive) |  |  |  | 
Cc1cccn2c(=O)c(-c3nnn[nH]3)cnc12 | 3% (inactive) | 1.7 | -1.3% (inactive) | 2.1% (inactive) | -6.7% (inactive) | 3.6% (inactive) | 13.5% (inactive) | 8.4% (inactive) | -1.9% (inactive) |  | 0.721 (inactive) | -0.0743 |  | 
CCNC(=O)/C=C/c1cccc(Br)c1 | 0.9% (inactive) | 0.6 | -2.3% (inactive) | -9.75% (inactive) | -15.1% (inactive) | -0.7% (inactive) | -8.7% (inactive) | 38% (inactive) | 15.1% (inactive) | 10 nM (inactive) |  |  |  | 
Nc1c[n+](N2CCOCC2)no1 | 0.4% (inactive) | -0.3 | -1.7% (inactive) | 15.5% (inactive) | -10.8% (inactive) | -2.6% (inactive) | -13.8% (inactive) | 66.6% (active) | 20.6% (inactive) |  |  |  | inactive | 
N#Cc1cc(NC(=O)C(=O)O)c(Cl)c(NC(=O)C(=O)O)c1 | 3.5% (inactive) | 1.2 | 2.2% (inactive) | -38.9% (inactive) | -0.9% (inactive) | -0.9% (inactive) | -4.9% (inactive) | 25.7% (inactive) | -16.9% (inactive) |  | -0.414 (inactive) | -0.697 |  | 
NC(=O)C(c1ccccc1)(c1ccccc1)[C@@H]1CCN(CCc2ccc3c(c2)CCO3)C1 | 0.1% (inactive) | 1.7 | 16% (inactive) | -129% (inactive) | 25.4% (inactive) | 0.9% (inactive) | 35.1% (inactive) | 22.8% (inactive) | 12.4% (inactive) | 10 nM (inactive) | -1.84 (inactive) | -1.37 |  | 108 AU (inactive)
CO/N=C(\C(=O)N[C@@H]1C(=O)N2C(C(=O)O)=C(CSc3nc(=O)c(O)nn3C)CS[C@H]12)c1csc(N)n1 | -1.8% (inactive) | -0.3 | 0% (inactive) | -26.6% (inactive) | -1.5% (inactive) | -1.7% (inactive) | -9.17% (inactive) | 8.2% (inactive) | -15.1% (inactive) | 10 nM (inactive) |  |  |  | 
CN(C)CCOC1=Cc2ccccc2Sc2ccc(Cl)cc21 | 31.6% (inactive) | -1 | 14.5% (inactive) | 99.3% (active) | 89.3% (active) | -2.6% (inactive) | 99% (active) | 102% (active) | 97.6% (active) |  | 0.153 (inactive) | 0.114 |  | 
